Assay [1] is described as follows: NCATS anti-infectives library activity on the primary C. elegans qHTS viability assay (AID 1745855; calls by dose curve; note: potency is the fitted concentration of half-maximal effect). The essentials: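 Viability read-out is GFP fluorescence of PE254-GFP-FLuc C. elegans, measured by laser cytometry (488 nm) at day 0, 3 and 7. Ten L1 worms per well were incubated 7 days at 21 °C with compounds and bacterial capsules in S medium.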
Assay [2] addresses Lysosomal acid glucosylceramidase (Homo sapiens) (UniProt P04062). The assay is described as follows: Glucocerebrosidase-p2 (AID 348; in the data active = potency below about 10 µM; note: potency is the fitted concentration of half-maximal effect). The following applies: purified GBA, blue fluorogenic substrate, 40 min. The essentials: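 Compounds titrated from 0.6 nM upwards against 0.2 nM enzyme in pH 5.9 citric acid/KH2PO4, taurocholate, tween-20; blue fluorogenic substrate 80 uM, 40 min room temperature, stopped and read Ex 365/Em 440 for AC50.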

Assay [3] is described as follows: AP1 Signaling Pathway (AID 357; active = well fitted curve in either direction with a large enough effect, not every such curve was filed as active;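 note: ME-180 reporter cells stimulated with EGF at its EC50 level; % is set by controls: 0 for no effect and ±100 for the full control effect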). The settings on record: ME-180 AP-1-bla reporter, EGF-induced, beta-lactamase ratio, 5 h; at 7.69 µM (top of the series) unless noted. In a few lines:
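Cells are seeded overnight, exposed to compound titrations and an EC50 level of EGF for 5 hours at 37 °C, then loaded with CCF4 dye for 2.5 hours. Beta-lactamase activity under the AP-1 element is read as a blue/green ratio.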

In assay [4] the target is Cytochrome P450 1A2 (Homo sapiens) (UniProt P05177). Nature of the assay: p450-cyp1a2 (AID 410; calls by dose curve; note: potency is the fitted concentration of half-maximal effect). In a few lines: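 20nM CYP1A2 with 100uM Luciferin-ME (at Km) in 100mM KPO4; compound preincubated 10 min, NADPH regeneration added, 60 min at room temperature. Luciferin quantified by luminescence after detection reagent; normalized to 57 uM furafylline.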
Chain of Cytochrome P450 1A2 (Homo sapiens) (P05177 whole entry, looked up): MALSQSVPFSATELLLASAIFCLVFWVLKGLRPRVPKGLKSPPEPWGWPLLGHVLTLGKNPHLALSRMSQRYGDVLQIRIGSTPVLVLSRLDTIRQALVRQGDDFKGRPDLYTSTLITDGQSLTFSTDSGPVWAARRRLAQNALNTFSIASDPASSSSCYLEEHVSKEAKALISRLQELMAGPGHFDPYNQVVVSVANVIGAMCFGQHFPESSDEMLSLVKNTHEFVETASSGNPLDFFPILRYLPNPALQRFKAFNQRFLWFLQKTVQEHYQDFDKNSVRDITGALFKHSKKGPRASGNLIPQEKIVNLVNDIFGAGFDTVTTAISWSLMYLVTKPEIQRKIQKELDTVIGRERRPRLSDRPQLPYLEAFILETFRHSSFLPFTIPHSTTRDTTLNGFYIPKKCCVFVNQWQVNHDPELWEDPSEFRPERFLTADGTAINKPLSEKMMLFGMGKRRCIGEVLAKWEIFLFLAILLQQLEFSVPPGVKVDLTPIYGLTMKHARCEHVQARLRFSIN
Assay [5] is described as follows: NFAT Signaling Pathway (AID 444; active = well fitted curve in either direction with a large enough effect, not every such curve was filed as active;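 note: carbachol stimulus at about its EC50 of 1 µM final; % is set by controls: 0 for no effect and ±100 for the full control effect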). The following applies: Jurkat NFAT-bla M1, carbachol, beta-lactamase ratio, 5 h; at 7.69 µM (top of the series) unless noted. The essentials: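 Read-out: CCF4 FRET ratio (460 nm/530 nm) after 1 h RT dye loading, used for %activity and AC50 from titration series. Cells: Jurkat NFAT-β-lactamase/M1 line, treated with compound plus 1 uM carbachol for 5 h, 37 °C.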

Assay [6] can be described thus: Stat Signaling Pathway (AID 446; active = well fitted curve in either direction with a large enough effect, not every such curve was filed as active;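 note: ME-180 cervical cancer cells given 40 pM IL-6 alongside compound; SIE-controlled beta-lactamase reporter measured as 460/530 nm FRET emission ratio; % is set by controls: 0 for no effect and ±100 for the full control effect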). In a few lines: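 Screening format detects activators and inhibitors alike: ME-180 SIE-bla cells stimulated at 40 pM IL-6 for 5 hrs with compound, then dual-emission beta-lactamase read at 405 nm excitation.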
Assay [7] has as its target Glucocorticoid receptor (Homo sapiens) (UniProt P04150). Nature of the assay: GR-GFP Redistribution (AID 450;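 active = compounds whose dose series gives a full or clear partial fitted curve of increased nuclear translocation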; note: potency is the fitted concentration of half-maximal effect). The following applies: U2OS GR-GFP nuclear translocation, laser cytometry, 2 h.
For assay [8] the target is unchanged. The assay is described as follows: GR-EFC Redistribution (AID 451; calls by dose curve; note: potency is the fitted concentration of half-maximal effect). The following applies: CHO-K1 GR-EFC translocation, beta-gal luminescence, 2 h. In a few lines:
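Translocation of GR-ED fusion to nuclear EA restores b-gal, read by luminescence after 1 h room-temperature detection. Engineered CHO-K1 biosensor cells, 1,000/well, exposed 2 h at 37 C to titrations up to 46 uM final.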

Assay [9] has as its target Mitogen-activated protein kinase 10 (Mus musculus) (UniProt Q61831). Nature of the assay: JNK3 AlphaScreen Assay (AID 530; active = well fitted curve in either direction with a large enough effect, not every such curve was filed as active;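 note: kinase came from lysate of stimulated human HepG2 cells; signal reports phosphorylation of biotinylated GST-cJun 1-79 at Ser73 with 10 µM ATP; % is set by controls: 0 for no effect and ±100 for the full control effect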). The essentials: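 Compound titrations were preincubated 15 minutes at room temperature with substrate, antibody and pre-activated JNK3-containing HepG2 lysate. Reactions were started with 10 uM ATP and stopped with EDTA-containing bead buffer for AlphaScreen detection.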
(In general: Bead proximity is the source of the signal in Alpha formats.)

Assay [10] deals with Dual specificity protein kinase CLK4 (Homo sapiens) (UniProt Q9HAZ1). Nature of the assay: qHTS Assay for Inhibitors of CDC-like Kinase 4 (Kinase-Glo Assay) (AID 1770). Note: % is set by controls: 0 for no effect and ±100 for the full control effect; nearly all actives have a fitted effect of over 65% in size. The essentials:
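Clk4 25 nM, RS peptide 100 uM, ATP 1 uM, pH 7.5 Tris, 10 mM MgCl2, 2.5 mM DTT; 4.5 h RT; ATP depletion read by Kinase-Glo luminescence.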
For orientation: In qHTS, concentration-response curves come from the screen itself.

Assay [11] has the same target. The assay is described as follows: qHTS Assay for Inhibitors of CDC-like Kinase 4 (ADP-Glo Assay) (AID 1771). Note: % is set by controls: 0 for no effect and ±100 for the full control effect; nearly all actives have a fitted effect of over 70% in size. In a few lines: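 25 nM Clk4 with 100 uM RS repeat peptide and 1 uM ATP (final) in buffer with 2 mM MgCl2, 0.5 mM EGTA, 2.5 mM DTT, 0.01% Triton X-100; 1 h at room temperature; ADP-Glo luminescence for ADP formed.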
The target is the same in assay [12]. The assay is described as follows: qHTS Assay for Inhibitors of CDC-like Kinase 4 (ADP-FP Assay) (AID 1795).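 Note: recombinant human CLK4 phosphorylating RS repeat peptide at 1 µM ATP; % is set by controls: 0 for no effect and ±100 for the full control effect; nearly all actives have a fitted effect of over 60% in size.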 In a few lines: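 Kinase activity was followed as ADP output, converted from fluorescence polarization with a calibration curve. Reactions ran one hour at low ATP (1 uM) with RS peptide substrate.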
In assay [13] the target is Ubiquitin carboxyl-terminal hydrolase 1 (Homo sapiens) (UniProt O94782). The assay is described as follows: Inhibitors of USP1/UAF1: Pilot qHTS (AID 504865).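 Note: rhodamine fluorescence freed from ubiquitin-rhodamine substrate followed over time; top concentration of the series differs between compounds; % is set by controls: 0 for no effect and ±100 for the full control effect; nearly all actives have a fitted effect of over 35% in size.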 In a few lines: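 Enzyme-free wells gave the negative control, while test wells held 1nM USP1/UAF1 preincubated with compound for 15 min at room temperature. Ub-Rho at 150nM final started the reaction, and fluorescence at 480/540 nm was recorded kinetically.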
Chain of Ubiquitin carboxyl-terminal hydrolase 1 (Homo sapiens) (O94782 whole entry, looked up): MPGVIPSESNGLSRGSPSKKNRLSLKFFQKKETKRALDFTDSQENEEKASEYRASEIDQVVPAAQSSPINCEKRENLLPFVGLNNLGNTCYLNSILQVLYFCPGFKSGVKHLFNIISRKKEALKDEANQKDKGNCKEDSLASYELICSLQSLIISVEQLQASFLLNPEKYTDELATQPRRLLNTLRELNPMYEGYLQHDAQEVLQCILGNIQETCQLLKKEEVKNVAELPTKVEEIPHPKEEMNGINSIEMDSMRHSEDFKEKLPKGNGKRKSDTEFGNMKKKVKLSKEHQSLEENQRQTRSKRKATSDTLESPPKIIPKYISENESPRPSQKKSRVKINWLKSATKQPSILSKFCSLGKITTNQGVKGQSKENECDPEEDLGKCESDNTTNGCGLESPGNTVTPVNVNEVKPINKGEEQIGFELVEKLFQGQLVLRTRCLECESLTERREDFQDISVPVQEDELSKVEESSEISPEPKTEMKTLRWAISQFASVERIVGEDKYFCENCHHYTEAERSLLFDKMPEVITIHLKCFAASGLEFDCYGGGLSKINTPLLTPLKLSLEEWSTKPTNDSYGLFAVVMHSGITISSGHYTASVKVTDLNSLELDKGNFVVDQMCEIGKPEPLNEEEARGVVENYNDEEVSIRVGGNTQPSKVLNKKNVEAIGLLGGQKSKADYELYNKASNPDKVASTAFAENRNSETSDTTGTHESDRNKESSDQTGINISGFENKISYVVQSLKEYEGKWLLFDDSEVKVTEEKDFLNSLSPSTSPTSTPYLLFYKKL

Assay [14] in a line: NCATS anti-infectives library activity on HEK293 viability as a counter-qHTS vs the C. elegans viability qHTS (AID 1745854). The essentials:
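HEK293 cells (1,500/well) exposed 24 hr at 37C to 1:5 titrations, up to 41.7 uM final; counter-screen to a C. elegans viability qHTS. Viability by CellTiter-Glo luminescence after 10 min at room temperature; digitonin as control.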

Assay [15] addresses Glutathione peroxidase 1 (Homo sapiens) (UniProt P07203). The assay is described as follows: Primary qHTS Assay for Inhibitors of Recombinant Selenoprotein Glutathione Peroxidase 1 (GPX1) (AID 1845191). Note: % is set by controls: 0 for no effect and ±100 for the full control effect; nearly all actives have a fitted effect of over 65% in size. In a few lines: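 10 nM GPX1 + cpd, 30 min RT; start w/ 1 mM GSH, 0.5 mM cumene hydroperoxide, 0.5 mM NADPH, 100 nM GR, 0.01% BSA; buffer 50 mM Tris-HCl pH 7.5, 2 mM EDTA, 150 mM NaCl; Fl 340/450, 0 & 15 min.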

Assay [16] addresses Phospholipid hydroperoxide glutathione peroxidase GPX4 (Homo sapiens) (UniProt P36969). Nature of the assay: Primary qHTS Assay for Inhibitors of Recombinant Selenoprotein Glutathione Peroxidase 4 (GPX4) (AID 1845192). Note: % is set by controls: 0 for no effect and ±100 for the full control effect; nearly all actives have a fitted effect of over 65% in size. The essentials:
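NADPH consumption, followed by fluorescence at 340/450 nm between 0 and 15 min, reports GPX4 activity via coupled glutathione reductase (100 nM). Enzyme 200 nM was pre-exposed to compound 30 min; 0.5 mM cumene hydroperoxide and 1 mM GSH served as substrates.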

A number with no mark means an inactive call. Inconclusive results are not listed. The source made the active and inactive calls. Unless noted, calls come from the whole dose curve; as a rule, active = well fitted curve in the direction sought with a large enough effect; inconclusive = small, poorly fitted or top-dose-only effect, or another doubt; inactive = no such curve, though single readings can be large; an effect the other way counts as inactive or inconclusive. Bounds are passed on as bounds.

Drawing on PubChem BioAssay (NCATS), this text covers Potency, activity change, negative = inhibition and outcome for three molecules.

Chain of Dual specificity protein kinase CLK4 (Homo sapiens) (Q9HAZ1 whole entry, looked up): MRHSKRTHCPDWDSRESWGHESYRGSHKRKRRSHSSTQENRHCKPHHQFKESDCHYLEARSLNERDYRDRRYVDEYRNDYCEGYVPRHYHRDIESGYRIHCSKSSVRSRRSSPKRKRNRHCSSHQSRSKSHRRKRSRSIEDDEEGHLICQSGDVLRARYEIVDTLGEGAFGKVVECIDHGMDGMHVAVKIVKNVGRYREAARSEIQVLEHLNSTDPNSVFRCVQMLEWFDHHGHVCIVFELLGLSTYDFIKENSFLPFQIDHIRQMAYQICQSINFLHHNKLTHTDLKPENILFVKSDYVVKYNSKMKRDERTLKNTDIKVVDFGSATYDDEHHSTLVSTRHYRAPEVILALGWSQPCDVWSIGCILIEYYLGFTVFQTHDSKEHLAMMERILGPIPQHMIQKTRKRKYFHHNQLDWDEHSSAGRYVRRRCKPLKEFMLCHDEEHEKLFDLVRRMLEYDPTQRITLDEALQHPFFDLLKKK
Chain of Glucocorticoid receptor (Homo sapiens) (P04150 whole entry, looked up): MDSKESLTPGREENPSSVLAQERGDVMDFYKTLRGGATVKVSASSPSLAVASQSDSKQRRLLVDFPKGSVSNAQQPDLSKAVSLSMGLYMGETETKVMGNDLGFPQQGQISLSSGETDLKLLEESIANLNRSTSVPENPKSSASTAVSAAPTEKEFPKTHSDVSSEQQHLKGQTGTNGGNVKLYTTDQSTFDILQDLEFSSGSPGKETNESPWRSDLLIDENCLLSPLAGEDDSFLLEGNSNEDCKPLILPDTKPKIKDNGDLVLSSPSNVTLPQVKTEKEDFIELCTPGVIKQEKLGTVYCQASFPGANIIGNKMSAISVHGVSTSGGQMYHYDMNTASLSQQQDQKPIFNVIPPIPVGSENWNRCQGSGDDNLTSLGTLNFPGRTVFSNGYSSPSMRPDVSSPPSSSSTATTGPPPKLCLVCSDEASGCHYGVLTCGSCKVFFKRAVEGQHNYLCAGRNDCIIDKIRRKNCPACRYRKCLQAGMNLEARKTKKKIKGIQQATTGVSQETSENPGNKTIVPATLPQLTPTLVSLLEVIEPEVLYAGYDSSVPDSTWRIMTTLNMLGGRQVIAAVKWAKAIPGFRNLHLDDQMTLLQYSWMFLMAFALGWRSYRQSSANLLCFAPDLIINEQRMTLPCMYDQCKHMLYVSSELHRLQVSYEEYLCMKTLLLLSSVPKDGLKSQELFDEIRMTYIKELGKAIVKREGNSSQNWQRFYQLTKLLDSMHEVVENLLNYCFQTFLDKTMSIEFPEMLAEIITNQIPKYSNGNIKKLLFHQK
Chain of Glutathione peroxidase 1 (Homo sapiens) (P07203 whole entry, looked up): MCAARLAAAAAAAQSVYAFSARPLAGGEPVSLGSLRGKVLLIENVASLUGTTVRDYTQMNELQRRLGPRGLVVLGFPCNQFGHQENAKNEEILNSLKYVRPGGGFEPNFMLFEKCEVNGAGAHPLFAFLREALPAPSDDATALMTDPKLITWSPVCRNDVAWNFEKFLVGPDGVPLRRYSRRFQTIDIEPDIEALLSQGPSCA
Chain of Phospholipid hydroperoxide glutathione peroxidase GPX4 (Homo sapiens) (P36969 whole entry, looked up): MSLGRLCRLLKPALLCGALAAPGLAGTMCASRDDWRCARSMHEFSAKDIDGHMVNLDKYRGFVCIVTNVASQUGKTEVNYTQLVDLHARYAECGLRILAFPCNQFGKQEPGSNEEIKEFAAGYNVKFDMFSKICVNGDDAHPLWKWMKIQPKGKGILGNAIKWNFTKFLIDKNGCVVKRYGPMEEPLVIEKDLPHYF
Chain of Lysosomal acid glucosylceramidase (Homo sapiens) (P04062 whole entry, looked up): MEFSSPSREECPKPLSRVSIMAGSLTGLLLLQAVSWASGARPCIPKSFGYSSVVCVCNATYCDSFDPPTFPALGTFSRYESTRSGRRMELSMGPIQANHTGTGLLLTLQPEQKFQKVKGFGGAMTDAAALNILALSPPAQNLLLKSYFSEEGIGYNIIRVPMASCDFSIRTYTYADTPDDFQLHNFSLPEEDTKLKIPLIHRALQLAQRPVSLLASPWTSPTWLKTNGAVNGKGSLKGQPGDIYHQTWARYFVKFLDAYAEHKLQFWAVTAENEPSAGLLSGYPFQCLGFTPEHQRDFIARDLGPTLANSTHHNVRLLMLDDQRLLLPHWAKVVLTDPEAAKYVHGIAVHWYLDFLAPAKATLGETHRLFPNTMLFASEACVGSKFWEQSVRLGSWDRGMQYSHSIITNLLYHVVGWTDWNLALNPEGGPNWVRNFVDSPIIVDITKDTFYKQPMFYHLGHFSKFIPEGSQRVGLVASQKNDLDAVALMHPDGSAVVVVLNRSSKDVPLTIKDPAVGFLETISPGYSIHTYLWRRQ

`COc1ccc(-c2oc3cc(OC)c(OC)c(O)c3c(=O)c2OC)cc1O`: in [1], the Potency was 0.816 µM (active).
`COc1ccc(Oc2ncc3nc(-c4cccc(C#N)c4)c(=O)n(CCC#N)c3n2)cc1`: the Potency in [2] is over 11.4 µM; in assay [4], 25.1 µM (active); in assay [7] it was over 9.22 µM; in assay [8], over 46 µM. The activity change, negative = inhibition in assay [3] is -20.3%; in [5] it was 14.2%. In addition, the molecule was classed as inactive in [6]. For the same molecule, the Potency result in [9], in assay [10], in [11], in assay [12] and in [13] was “inactive” each time.
Turning to `CC(C)(C)NC(=O)N[C@H](C(=O)N1C[C@H]2[C@@H]([C@H]1C(=O)NC(CC1CCC1)C(=O)C(N)=O)C2(C)C)C(C)(C)C` (stereo partly specified), the Potency result in [14], in assay [15] and in assay [16] was “inactive” in each case.
